Results reported in PubChem BioAssay (NCATS).
Records with an inconclusive call do not appear. A number with no mark means an inactive call. Calls of active or inactive are those of the source. The call rests on the fitted dose curve; in most records, active means well fitted inhibition curve with a large enough effect; inconclusive means small, poorly fitted or top-dose-only effect; inactive means no such curve, though single readings can be large or run the other way.

These compounds were tested on Zika virus NS2B-NS3 protease (linked construct) (assay: Primary screen NINDS Rhodamine qHTS for Zika virus inhibitors (AID 1347160; further: nearly all actives have a fitted effect of over 55% in size)). Settings: purified NS2B-NS3 protease, Rhodamine110 substrate fluorescence; series mostly up to 57.1 µM; activity change, negative = inhibition: at the top concentration.
How it was run: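 In 10 mM Tris-HCl pH 8.0 containing 0.01% Tween 20, linked NS2B-NS3 protease (25 nM final) is exposed to test compounds for 15 min. Cleavage of 1.5 microM Rhodamine110 substrate is tracked by fluorescence over 15 min.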
On the % scale 0 is the no-effect control and ±100 the full control effect.

With `CC(C)NCCCn1c(Sc2cc3c(cc2I)OCO3)nc2c(N)ncnc21` as the compound, how does the “outcome” value read?
The value was “inactive”.

For `C=C1C(=O)OC2/C=C(\CO)CC/C=C(\C=O)C(OC)C(OC(=O)C(C)CC)C12` (stereo unspecified), which “activity change, negative = inhibition” value is on record?
The value was -14% [at 33.1 µM].

For `CCO[C@H]1CN(C2CCC(O)(c3ccc4c(c3)OCO4)CC2)C[C@@H]1NC(=O)CNC(=O)c1cccc(C(F)(F)F)c1` (stereo partly specified), which “activity change, negative = inhibition” value is on record?
The value was -9.19%.

`CC(C)(C[C@@](O)(Cc1cc2ccncc2[nH]1)C(F)(F)F)c1cc(F)ccc1O` was tested. Which “activity change, negative = inhibition” value did it give?
The value was 49.5%.

For `CCc1cc2c(cc1CC)CC(NCC(O)c1ccc(O)c3[nH]c(=O)ccc13)C2` (stereo unspecified), which “activity change, negative = inhibition” value is on record?
The value was 100%.

How did the “activity change, negative = inhibition” value turn out when `CCOC(=O)N1c2ccc(C(F)(F)F)cc2C(N(Cc2cc(C(F)(F)F)cc(C(F)(F)F)c2)C(=O)OC)CC1CC` (stereo unspecified) was run?
The value was -21.6%.

For `CN1CCN(c2ccc(-c3cccc(CN4CCOCC4)c3)cc2NC(=O)c2c[nH]c(=O)cc2C(F)(F)F)CC1`, which “activity change, negative = inhibition” value is on record?
Its value is 23.4% [at 33.1 µM].

`C=CC(C)(O)CC/C=C(\C)C(=O)OC1C(O)C(CO)OC(OC(=O)C23CCC(C)(C)CC2C2=CCC4C5(C)CCC(OC6OC(COC7OCC(OC(C)=O)C(O)C7OC7OC(COC(C)=O)C(O)C(O)C7OC(C)=O)C(O)C(O)C6OC6OCC(O)C(O)C6O)C(C)(C)C5CCC4(C)C2(C)C(O)C3O)C1OC1OCC(OC2OCC(O)C(OC3OCC(O)C(O)C3O)C2O)C(O)C1O` (stereo unspecified) was tested. Which activity change, negative = inhibition did it give?
Its activity change, negative = inhibition is -13.7% [at 10.7 µM].

How did the “outcome” value turn out when `O=C1Nc2ccccc2-c2nc3ccccc3c(=O)n2-c2c(O)cccc21` was run?
Its value is “inactive [at 33.1 µM]”.

`CC1(C)OC[C@H](NC(=O)Nc2ccc(Br)cc2Br)[C@H](c2ccccc2)O1` was tested. Which “activity change, negative = inhibition” value did it give?
The value was 20.1%.

How did the “activity change, negative = inhibition” value turn out when `CNC(=O)c1cc(Oc2ccc(NC(=O)c3cccc(C(F)(F)F)c3)cc2)ccn1` was run?
The value was 20.7%.
